Results on six molecules are retold here after PubChem BioAssay (NCATS).

Test [1] is described as follows: AP1 Signaling Pathway (AID 357). Note: % is set by controls: 0 for no effect and ±100 for the full control effect. The conditions noted are these: ME-180 AP-1-bla reporter, EGF-induced, beta-lactamase ratio, 5 h. In short, it runs like this: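 ME-180 cells with beta-lactamase reporter under AP-1 response element, stimulated with EC50 EGF; compounds tested in titration series, 5 h at 37 °C. CCF4 substrate added 2.5 h at room temperature; 460/530 nm emission ratio gave %activity and AC50.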

The target of test [2] is Cytochrome P450 1A2 (Homo sapiens) (UniProt P05177). Kind of test: p450-cyp1a2 (AID 410; calls by dose curve; note: potency is the fitted concentration of half-maximal effect). The conditions noted are these: recombinant CYP1A2, luciferin-ME demethylation, luminescence; series mostly up to 25.6 µM. In short, it runs like this:
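20nM CYP1A2 with 100uM Luciferin-ME (at Km) in 100mM KPO4; compound preincubated 10 min, NADPH regeneration added, 60 min at room temperature. Luciferin quantified by luminescence after detection reagent; normalized to 57 uM furafylline.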

The nature of test [3]: NFAT Signaling Pathway (AID 444).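 Note: carbachol stimulus at about its EC50 of 1 µM final; % is set by controls: 0 for no effect and ±100 for the full control effect.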 The conditions noted are these: Jurkat NFAT-bla M1, carbachol, beta-lactamase ratio, 5 h. The method, boiled down: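 Read-out: CCF4 FRET ratio (460 nm/530 nm) after 1 h RT dye loading, used for %activity and AC50 from titration series. Cells: Jurkat NFAT-β-lactamase/M1 line, treated with compound plus 1 uM carbachol for 5 h, 37 °C.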
Test [4] is described as follows: Stat Signaling Pathway (AID 446).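 Note: ME-180 cervical cancer cells given 40 pM IL-6 alongside compound; SIE-controlled beta-lactamase reporter measured as 460/530 nm FRET emission ratio; % is set by controls: 0 for no effect and ±100 for the full control effect.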 The conditions noted are these: ME-180 SIE beta-lactamase reporter, IL-6 stimulated, 5 h. The method, boiled down: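 Screening format detects activators and inhibitors alike: ME-180 SIE-bla cells stimulated at 40 pM IL-6 for 5 hrs with compound, then dual-emission beta-lactamase read at 405 nm excitation.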
In test [5] the target is Glucocorticoid receptor (Homo sapiens) (UniProt P04150). Kind of test: GR-GFP Redistribution (AID 450;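 active = compounds whose dose series gives a full or clear partial fitted curve of increased nuclear translocation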; note: potency is the fitted concentration of half-maximal effect). The conditions noted are these: U2OS GR-GFP nuclear translocation, laser cytometry, 2 h.
Test [6] has the same target. Kind of test: GR-EFC Redistribution (AID 451; calls by dose curve; note: potency is the fitted concentration of half-maximal effect). The conditions noted are these: CHO-K1 GR-EFC translocation, beta-gal luminescence, 2 h. The method, boiled down:
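Translocation of GR-ED fusion to nuclear EA restores b-gal, read by luminescence after 1 h room-temperature detection. Engineered CHO-K1 biosensor cells, 1,000/well, exposed 2 h at 37 C to titrations up to 46 uM final.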

In test [7] the target is Mitogen-activated protein kinase 10 (Mus musculus) (UniProt Q61831). Kind of test: JNK3 AlphaScreen Assay (AID 530).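 For activity change, negative = inhibition: signal reports phosphorylation of biotinylated GST-cJun 1-79 at Ser73 with 10 µM ATP; % is set by controls: 0 for no effect and ±100 for the full control effect.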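 Note: kinase came from lysate of stimulated human HepG2 cells.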 Note: potency is the fitted concentration of half-maximal effect. The conditions noted are these: JNK3 lysate, c-Jun phosphorylation; series mostly up to 57.1 µM. The method, boiled down: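 Compound titrations were preincubated 15 minutes at room temperature with substrate, antibody and pre-activated JNK3-containing HepG2 lysate. Reactions were started with 10 uM ATP and stopped with EDTA-containing bead buffer for AlphaScreen detection.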
Background: In Alpha technology, singlet oxygen from a donor bead excites a nearby acceptor bead.

Test [8] in a line: Cell Viability - BJ (AID 421; calls by dose curve;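 note: potency is the fitted concentration of half-maximal effect; cells exposed to compound for 40 hours at 37 °C before readout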). The conditions noted are these: BJ fibroblast viability, qHTS. In short, it runs like this:
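Cytotoxicity in human BJ foreskin fibroblasts is scored as loss of cellular ATP after a 40-hour exposure, measured by luciferase luminescence. Controls are DMSO and 100 uM tamoxifen.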
On the technique in general: In qHTS, concentration-response curves come from the screen itself.

The nature of test [9]: Cell Viability - Jurkat (AID 426;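 active = dose-dependent loss of cell ATP signal giving a full or clear fitted curve, ranked by lower potency value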; note: potency is the fitted concentration of half-maximal effect). The conditions noted are these: qHTS. In short, it runs like this: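 Jurkat (Clone E6-1) cells, 5000/well in complete medium, exposed to compounds for 40 hr at 37C; intracellular ATP measured by CellTiter-Glo luminescence after 20 min at room temperature. AC50 from Hill fits.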
Test [10] in a line: Cell Viability - Hek293 (AID 427;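 active = compounds whose dose-response curve shows a full or clear partial loss of cell viability, called from curve shape rather than a numeric limit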;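 note: potency is the fitted concentration of half-maximal effect; cells exposed to compound for 40 hours at 37 °C before reading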). The conditions noted are these: qHTS. The method, boiled down:
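qHTS, human embryonic kidney (adenovirus-transformed) cells; 40 hr cpd, 37 °C; CellTiter-Glo ATP luminescence. Norm: DMSO = 0, 100 uM tamoxifen = 100% inhibition. Hill-fit AC50.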

Test [11] in a line: Cell Viability - HepG2 (AID 433; calls by dose curve;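 note: potency is the fitted concentration of half-maximal effect; potency for ATP loss meaning cytotoxicity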). The conditions noted are these: qHTS. In short, it runs like this:
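Cytotoxicity is scored as loss of intracellular ATP in HepG2 cells exposed to compounds for 40 h. Concentration-response curves, normalized to DMSO and 100 uM tamoxifen, give AC50 values.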

A short description of test [12]: Cell Viability - MRC5 (AID 434; calls by dose curve;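 note: potency is the fitted concentration of half-maximal effect; potency reflects cytotoxicity seen as loss of intracellular ATP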). The conditions noted are these: MRC5 lung fibroblast viability, qHTS. In short, it runs like this:
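qHTS cytotoxicity in human lung fibroblast MRC5 cells; 40 hr treatment, 37 °C; cellular ATP by luciferase luminescence; DMSO = 0%, 100 uM tamoxifen = 100% inhibition; Hill-fit AC50.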

Test [13] can be described thus: Cell Viability - SK-N-SH (AID 435; calls by dose curve;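 note: potency is the fitted concentration of half-maximal effect; compound exposure lasted 40 h at 37 °C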). The conditions noted are these: SK-N-SH neuroblastoma cell viability qHTS. The method, boiled down: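 Cells seeded at 1500 per well and incubated 5 hr at 37 °C. Compound added, then 40 hr at 37 °C. CellTiter-Glo added, 20 min at room temperature, luminescence read.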
The nature of test [14]: Cell Viability - HUV-EC-C (AID 542; active = well fitted curve in the direction sought with a large enough effect; an effect the other way counts as inactive or inconclusive; note: % is set by controls: 0 for no effect and ±100 for the full control effect; nearly all actives have a fitted effect of over 35% in size). The conditions noted are these: HUV-EC-C endothelial cell viability, qHTS; series mostly up to 92.2 µM. In short, it runs like this:
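HUV-EC-C human vascular endothelial cells, 1000/well, exposed to compound for 40 hr at 37 °C in complete medium. Intracellular ATP was read by CellTiter-Glo luminescence. AC50 came from Hill-equation fits of concentration-response data.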

Test [15] in a line: Cell Viability - SH-SY5Y (AID 544; active = well fitted curve in the direction sought with a large enough effect; an effect the other way counts as inactive or inconclusive;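 note: 0% = DMSO alone and -100% = 100 µM tamoxifen; nearly all actives have a fitted effect of over 55% in size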). The conditions noted are these: SH-SY5Y neuroblastoma cell viability; series mostly up to 92.2 µM. The method, boiled down: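 SH-SY5Y human neuroblastoma cells (1500/well) incubated 5 h, then compound-treated 40 h at 37 °C in complete medium. Viability read as intracellular ATP by CellTiter-Glo luminescence after 20 min; AC50 from Hill-equation fits of qHTS concentration-response.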

A short description of test [16]: Cell Viability - Mesenchymal (AID 546; active = well fitted curve in the direction sought with a large enough effect; an effect the other way counts as inactive or inconclusive;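 note: cells exposed to compound for 40 hours before reading; 0% = DMSO only and -100% = 100 µM tamoxifen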). The conditions noted are these: mesenchymal cells viability, qHTS; series mostly up to 91.7 µM. The method, boiled down:
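AC50 values reflect the drop in intracellular ATP in a human kidney mesenchymal line derived from normal glomeruli. Treatment lasts 40 hr at 37 °C in complete medium, and the signal comes from CellTiter-Glo luminescence.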

Each structure is given as a SMILES string. Where “and” joins values, the source holds several entries; their conditions need not be identical. Equal values may be shown once. Values without a mark were called inactive. Records with an inconclusive call do not appear. Calls of active or inactive are those of the source. Unless noted, calls come from the whole dose curve; as a rule, active = well fitted curve in either direction with a large enough effect (not every such curve was filed as active); inconclusive = small, poorly fitted or top-dose-only effect, or another doubt; inactive = flat fitted curve, though single readings scatter.

Sequence of Cytochrome P450 1A2 (Homo sapiens) (P05177 whole entry, looked up): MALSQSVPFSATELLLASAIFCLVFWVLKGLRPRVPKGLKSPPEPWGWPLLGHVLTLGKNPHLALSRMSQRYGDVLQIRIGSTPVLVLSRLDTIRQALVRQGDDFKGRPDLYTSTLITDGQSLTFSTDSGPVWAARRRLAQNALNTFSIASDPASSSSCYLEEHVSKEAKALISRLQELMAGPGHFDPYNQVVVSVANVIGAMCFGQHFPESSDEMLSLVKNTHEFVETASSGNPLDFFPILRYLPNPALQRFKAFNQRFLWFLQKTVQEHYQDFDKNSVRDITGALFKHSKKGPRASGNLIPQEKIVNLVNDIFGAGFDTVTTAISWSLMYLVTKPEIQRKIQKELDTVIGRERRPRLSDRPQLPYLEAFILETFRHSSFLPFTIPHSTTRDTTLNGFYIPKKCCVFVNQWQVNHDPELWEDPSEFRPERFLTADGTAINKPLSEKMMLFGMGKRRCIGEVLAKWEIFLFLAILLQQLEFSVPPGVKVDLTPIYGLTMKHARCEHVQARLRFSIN
Sequence of Glucocorticoid receptor (Homo sapiens) (P04150 whole entry, looked up): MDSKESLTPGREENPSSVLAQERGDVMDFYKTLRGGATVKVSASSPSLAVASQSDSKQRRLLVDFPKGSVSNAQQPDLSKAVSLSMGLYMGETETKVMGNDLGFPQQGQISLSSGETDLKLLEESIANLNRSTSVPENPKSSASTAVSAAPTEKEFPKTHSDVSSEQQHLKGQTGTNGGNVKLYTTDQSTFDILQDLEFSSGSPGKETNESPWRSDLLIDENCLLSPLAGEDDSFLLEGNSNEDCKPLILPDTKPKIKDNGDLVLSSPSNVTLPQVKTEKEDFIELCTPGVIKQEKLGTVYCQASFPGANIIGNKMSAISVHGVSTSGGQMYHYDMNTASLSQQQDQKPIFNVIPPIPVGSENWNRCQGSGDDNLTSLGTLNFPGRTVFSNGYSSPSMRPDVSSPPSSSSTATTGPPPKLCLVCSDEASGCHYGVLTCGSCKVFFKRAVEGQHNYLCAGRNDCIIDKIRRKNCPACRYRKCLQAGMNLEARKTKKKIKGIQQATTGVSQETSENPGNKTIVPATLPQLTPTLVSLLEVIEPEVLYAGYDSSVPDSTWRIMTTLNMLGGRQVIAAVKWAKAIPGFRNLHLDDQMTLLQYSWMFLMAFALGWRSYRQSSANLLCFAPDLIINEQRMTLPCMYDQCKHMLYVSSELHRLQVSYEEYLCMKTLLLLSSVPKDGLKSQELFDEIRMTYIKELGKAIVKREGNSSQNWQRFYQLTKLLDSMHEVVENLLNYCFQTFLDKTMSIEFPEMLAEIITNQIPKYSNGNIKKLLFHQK

For the molecule `NC1CCN(c2cccc(Cl)n2)CC1`, the activity change, negative = inhibition in test [1] (at 38 µM (top of the series)) is 2.98%; in test [3] (at 38 µM (top of the series)) it was -6.65%. In addition, the Potency in [2] is 20 µM (active) and 15.8 µM (active); in [5] it was greater than 46 µM; in [6], greater than 46 µM. The activity, negative = inhibition in [4] (at 38 µM (top of the series)) was -14.3%. Further, the Potency entry in [7] was “inactive”.
`C=Cc1c(C)c2cc3[nH]c(cc4nc(cc5nc(cc1[nH]2)C(C)=C5CCC(=O)O)C(CCC(=O)O)=C4C)c(C)c3C=C`: the results for the activity change, negative = inhibition in test [1] (at 38 µM (top of the series)) and in [3] (at 38 µM (top of the series)) were -5.02% and 10.7%, respectively. For the same molecule, the Potency was 6.31 µM (active) in test [2], greater than 46 µM in test [5], greater than 46 µM in test [6] and 0.398 µM [activator] (active) in [7].
As to `CC(C)NC[C@H](O)c1ccc(O)c(O)c1`, the activity change, negative = inhibition in [1] (at 17.2 µM (top of the series)) was 3.55% and -12.3%; in test [1] (at 38 µM (top of the series)), -3.34% [middle of 4 runs]; in [3] (at 17.2 µM (top of the series)), -6.44% and -3.44%. Further, the activity, negative = inhibition is -5.65% and -7.18% in test [4] (at 17.2 µM (top of the series)); -27.8% and -1.34% and -7.26% in [4] (at 38 µM (top of the series)). The Potency in test [5] is > 46 µM and > 20.6 µM; in test [6] it was > 46 µM and > 20.6 µM. The Potency result in test [7] is “inactive”.
For the molecule `CC1=C(CC(=O)O)c2cc(F)ccc2/C1=C\c1ccc(S(C)=O)cc1` (centres undefined), the activity change, negative = inhibition in [1] (at 17.2 µM (top of the series)) was 6.13%; in [1] (at 38 µM (top of the series)), -0.0105%; in test [3] (at 38 µM (top of the series)) it was 2.92%. Moreover, the Potency is 12.6 µM (active) and 3.98 µM (active) in test [2]; > 46 µM and > 20.6 µM in test [5]; > 46 µM and > 20.6 µM in test [6]. The activity, negative = inhibition in test [4] (at 17.2 µM (top of the series)) was 0.939%; in [4] (at 38 µM (top of the series)), 9.67%.
`C[C@]12C[C@H](O)[C@H]3[C@@H](CCC4=CC(=O)CC[C@@]43C)[C@@H]1CC[C@@H]2C(=O)CO`: the activity change, negative = inhibition in test [1] (at 17.2 µM (top of the series)) is 0.397%; in test [3] (at 17.2 µM (top of the series)), 2.08%. Also, the Potency in test [8], in test [9], in test [10], in [11], in test [12] and in test [13] was greater than 92 µM each time. The Potency in test [5] was 0.00593 µM (active). In test [4] (at 17.2 µM (top of the series)), the activity, negative = inhibition is 3.29%. The Potency result in test [14] and in test [15] was “inactive” throughout. The molecule was classed as inactive in test [16].
As to `Cc1c(Cl)cccc1Nc1ccccc1C(=O)O`, the activity change, negative = inhibition was -25.1% and -19.5% in test [1] (at 17.2 µM (top of the series)); -35.5% in test [3] (at 17.2 µM (top of the series)). The Potency in test [2] was 3.16 µM (active); in test [5], greater than 20.6 µM; in [6], greater than 20.6 µM. Also, in [4] (at 17.2 µM (top of the series)), the activity, negative = inhibition is -15.1% and -25.4%. Further, the Potency result in test [7] is “inactive”.
